Test results published in PubChem BioAssay (NCI).
“And” between values parts separate entries of the source, which are not always exact repeats. Equal entries are not always repeated. This is part of a sample that, as a whole, favours compounds with a hit. Of some 83,000 tested, about 20% had one in any assay.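 Single-concentration screen, 48 h exposure, 96-well plates. Endpoint: percent growth. Below 10 = active.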 The source made the active and inactive calls.

Tested on: HL-60(TB) leukemia
Assay: NCI-60 one-dose screen, 48 h (100 = growth as untreated, 0 = no growth, -100 = all killed)
Details: 10 µM unless noted

Structure (SMILES) | growth
COc1cccc(C(=O)N(c2ccc(F)c(F)c2)C(C(=O)NC(C)(C)C)c2cc3c(C)cc(C)cc3nc2Cl)c1 (stereo unspecified) | 63.3% (inactive)
O[C@@H]1Cc2ccc3ccccc3c2N[C@H](c2ccoc2)C1 | 105% (inactive)
CC(=O)N1N=C(C2C(=O)N(C)C(=O)N(C)C2=O)CC1c1ccccc1C(=O)O (stereo unspecified) | 92.2% (inactive)
COc1ccccc1/C=C1\Oc2cc(OCCCN3CCCC3)ccc2C1=O | 78.7% (inactive)
O=C(O)C1CCN(S(=O)(=O)c2ccc(-c3ccccc3)cc2)CC1 | 45.6% (inactive)
CC(C)(C)OC[C@@H]1N=C(c2ccc(Br)cc2)Nc2nc3ccccn3c2C1=O | 33.1% (inactive)
Oc1ccccc1/C=N\NC(=S)N/N=C/c1ccccc1O | -7.82% (active) and 18.6% (inactive)
CCCNC(=O)Oc1ccc(/C(=C(\C)c2ccccc2)c2ccc(OCCN3CCCCC3)cc2)cc1 | 63.1% (inactive)
Oc1c(Cl)cc(Cl)c2ccc(Cn3cc(-c4cc(C(F)(F)F)cc(C(F)(F)F)c4)nn3)nc12 | -13.7% (active)
Cc1ncc(CO)c(C(=O)O)c1O | 84.2% (inactive)
O=C(Nc1ccc(F)cc1F)c1cc(Br)ccc1O | -36.2% (active)
Ic1ccc2[nH]cc(SSc3c[nH]c4ccc(I)cc34)c2c1 | -21.7% (active)
Cc1nc2sc(C(=O)Nc3cccc(Cl)c3C)c(N)c2cc1C(=O)c1ccccc1 | 5.28% (active)
Fc1cccc(CNc2c3ccccc3nc3ccccc23)c1F | 76% (inactive)
CCCOc1cc2ccccc2cc1C(=O)Nc1nc(NC)c2c(ccc3nccc32)[nH]1 | -55.2% (active)
CN(C)c1ccc(N=Nc2ccccn2)c(O)c1 | -36.3% (active)
N=c1ccc2nc3c(cc(N)c4ccccc43)oc-2c1 | -48.4% (active)
Nc1nc(SCC#CCCl)c2[nH]cnc2n1 | 11% (inactive)
CCCCn1c(C)nc2ccc(Nc3nc(N4CCN(C)CC4)nc4nc[nH]c34)cc21 | 99.8% (inactive)
CC1(C)C2CC1C1(/C=N/NC(N)=S)C(C2)C(C#N)(C#N)C1(C#N)C#N (stereo unspecified) | 13.5% (inactive)
c1ccc2c(c1)cnc1ccccc12 | 94.9% (inactive)
NC(=S)N/N=C(\c1ccc(Br)cc1)C1CC1 | 65.6% (inactive) and 64.8% (inactive)

Structure (SMILES) | growth
N#Cc1cnn2c(-c3ccc(Cl)cc3)nc(NC3CC3)nc12 | 98.2% (inactive)
O=C(CCN1C(=O)/C(=C/c2ccc(O)cc2)SC1=S)Nc1ccccc1 | 61.2% (inactive)
CCOc1ccc(/C=N\N2CCCCCC2)cc1OCC | 92.7% (inactive)
COc1ccc2[nH]cc(-c3nc(-c4c[nH]c5ccncc45)cs3)c2c1 | 3.64% (active)
COc1ccc([N+](=O)[O-])cc1OC | 85.5% (inactive) and 99.2% (inactive)
CC(C)N1CN2C(=S)NC3C2N(C1)C(=S)N3C (stereo unspecified) | 100% (inactive)
O=C(Nc1cccnc1Nc1ccc(F)cc1)c1cn(Cc2cccc(Oc3ccccc3)c2)nn1 | 26.3% (inactive)
N#CCSc1nnc2n(Cc3ccccc3)c(=O)c3c4c(sc3n12)CCCC4 | 81.7% (inactive)
Cc1c(Cc2ccccc2)c(=O)oc2c(C)c(OCc3n[nH]c(=S)o3)ccc12 | 69.7% (inactive)
NCc1c(O)ccc2ccccc12 | 102% (inactive)
Cc1c(C(=O)O[C@H]2[C@@H]3[C@H](C)CC[C@H]3[C@]3(C)O[C@@]2(C2CCCCC2)C[C@H]3OC(=O)CO)ccc2ccccc12 | -31.5% (active)
Cc1sc2nc(N3CCCCC3)[nH]c(=O)c2c1C | 102% (inactive)
COC(=O)c1ccccc1C(=O)c1c(C)cc(C)cc1C | 84.6% (inactive)
N#C/C(=C/c1ccc([N+](=O)[O-])cc1)n1nnc2cc(F)c(F)cc21 | 62.7% (inactive)
CCCOCC(O)CNCCN (stereo unspecified) | 99.8% (inactive)
CCOP(=O)(OCC)c1nc(-c2ccccc2)oc1NCc1cccnc1 | 102% (inactive)
CC(=O)OC1CC2C(C)(C)OC3CC(=O)OCC32C2CCC3(C)C(=CCC3c3ccoc3)C12C (stereo unspecified) | 116% (inactive)
CCCCNC(=O)Oc1ccc(/C(=C(\C)c2ccc(OC)cc2)c2ccc(OCCN3CCCCC3)cc2)cc1 | 34.6% (inactive)
C/C=C/C(=O)OCCCCCCCCCCCC | 85.2% (inactive)
Cc1ccccc1/C=C/C(=O)c1cccc(OCCCOc2cccc(C(=O)/C=C/c3ccccc3C)c2)c1 | 78.2% [3 µM] (inactive)
COc1cc2c(c(OC)c1OC)CCC(c1cccc(C(=O)Nc3cccc(Br)c3)c1)O2 (stereo unspecified) | 101% (inactive)
O=C1OC(=O)C2C3CC(c4ccccc43)C12 (stereo unspecified) | 112% (inactive)

Structure (SMILES) | growth
CCN1C(=O)/C(=c2\sc3n(c2=O)C2C(NN=3)N(CC)C(=S)N2CC)c2ccccc21 (stereo unspecified) | 87.4% (inactive)
CCOc1ccc2nc(-c3cccc(OCC(=O)NC(C)C)c3)nc(Nc3ccc(-c4cn[nH]c4)cc3)c2c1 | 2.3% (active)
CN(C)CCCN1c2ccccc2Sc2ccc(Cl)cc21 | 107% (inactive) and 92.5% (inactive)
FC(F)(F)c1ccc(-c2cn3nc(-c4c[nH]c5ccc(Br)cc45)sc3n2)cc1 | 96.9% (inactive)
OCC1CCC(O)C(CO)N1 (stereo unspecified) | 98.2% (inactive)
NC(=S)N/N=C1\CCCC(C(F)(F)F)C1 (stereo unspecified) | 89% (inactive)
COc1cc(C)c(Cl)cc1C1=NN(c2ccc(S(N)(=O)=O)cc2)C(/C=C/c2ccccc2)C1 (stereo unspecified) | 63.6% (inactive)
O=C(C=P(c1ccccc1)(c1ccccc1)c1ccccc1)c1ccc(Br)cc1 | 8.84% (active)
O=C1N=NC2=C1c1c3ccccc3c(O)n1CC2 | 105% (inactive)
O=C(c1ccccc1)c1ccc(-c2ccc(O)cc2)cc1 | 75.1% (inactive)
C/C(=N\Nc1cc(C)c2ccccc2n1)c1ccccn1 | -47.1% (active)
C=CCn1c(C)nc2cc(Nc3nc(Nc4ccc5nc(C)n(CC=C)c5c4)nc4ccccc34)ccc21 | 84% (inactive)
O=C(CCC(C(=O)c1ccccc1)c1ccccc1)c1ccccc1 (stereo unspecified) | 28.1% (inactive)
COc1ccc(Nc2nnc(SCc3ccccc3F)s2)cc1 | 86% (inactive)
C=C1C(=O)O[C@H]2[C@H]1CC/C(COC(=O)C(=O)c1cn(C)c3ccc(Cl)cc13)=C\CC[C@@]1(C)O[C@@H]21 | -35.1% (active)
CC(=O)c1cc2c(N)c(C(=O)Nc3cncc4ccccc34)sc2nc1C | 91.6% (inactive)
Cn1c(=O)c2[nH]c(CCCCC(=O)O)nc2n(C)c1=O | 60.6% (inactive)
O=C(c1c(F)ccc(NS(=O)(=O)N2CC[C@@H](F)C2)c1F)c1c[nH]c2ncc(-c3cnc(C4CC4)nc3)cc12 | 35.6% (inactive)
NNc1ccc2ccccc2c1 | 98.4% (inactive) and 108% (inactive)
CCN(CC)Cc1cc2[nH]c3c4ccc(Cl)cc4ncc3c2cc1OC | -72.1% (active) and 94.6% (inactive)
O=c1c2sc3ncccc3c2nnn1-c1ccccc1 | 106% (inactive)
S=C(S)N1CCCC1 | 114% (inactive) and 110% (inactive)

Structure (SMILES) | growth
CC(C)(C#N)c1cc(F)cc(C(=O)Nc2cc(Nc3ncccc3-c3ncnc4nc[nH]c34)ccc2F)c1 | 13.9% (inactive)
Cc1nc2n(c(=O)c1CCN1CCC(c3noc4cc(F)ccc34)CC1)CCC[C@@H]2O | 89.7% (inactive)
CCCCCCCCCCCCCCCCCCOP(=O)([O-])OC1CC[N+](C)(C)CC1 | -22.6% (active) and -37.1% (active)
CCOC(=O)NC(/C=C/c1ccccc1)NC(=O)OCC | 103% (inactive)
O=[N+]([O-])c1cccc(N=C(Nc2cccc([N+](=O)[O-])c2)c2ccccc2)c1 | 102% (inactive)
Cn1cc(-c2cc3c(Nc4ccc(CC(=O)Nc5cc(C(C)(C)C)on5)cc4)ncnc3[nH]2)cn1 | 6.63% (active) and -21.3% (active)
Cc1ccc(-c2nc(N3CCNCC3)c3oc(-c4ccccc4)nc3n2)cc1 | -66.6% (active)
CCN(CCO)CCC(=O)c1ccc([N+](=O)[O-])cc1 | 109% (inactive)
O=C1/C(=C/c2ccccc2[N+](=O)[O-])Oc2ccc(O)c(O)c21 | 4.39% (active)
O=C(NC(=O)c1ccc(F)c(Cl)c1)NC1CC1 | 88.3% (inactive) and 89% (inactive)
Oc1cccc(Nc2nccc(-c3ccc4ccccc4c3)n2)c1 | 0.229% (active)
COC(=O)CC[C@H](C)[C@H]1CC[C@H]2[C@@H]3CC[C@@H]4CC5(CC[C@]4(C)[C@H]3CC(=O)[C@]12C)Nc1ccccc1NC5=NC(C)(C)C (stereo partly specified) | 43.6% (inactive)
O=C(Cc1ccccc1)c1ccc(Cl)cc1 | 111% (inactive)
Cc1nn(-c2ccccc2)c(N2CCOCC2)c1/C=N/N=c1\sc2ccccc2n1C | 67.2% (inactive)
CC(=O)c1ccc2c(c1)N(CCCN1CCN(CCO)CC1)c1ccccc1S2 | 73.9% (inactive) and 2.94% (active)
O=C1c2ccc3c4ccc5c6c(ccc(c7ccc(c2c37)C(=O)N1CCC[P+](c1ccccc1)(c1ccccc1)c1ccccc1)c64)C(=O)N(CCC[P+](c1ccccc1)(c1ccccc1)c1ccccc1)C5=O | 54.6% (inactive)
COc1cc(-c2nc3occn3c2-c2ccnc(NCCNS(=O)(=O)c3ccc(Cl)cc3)n2)ccc1F | 100% (inactive)
O=S(=O)(NCCCNc1nccc(-c2c(-c3ccc(F)c(O)c3)nc3occn23)n1)c1ccc(Cl)cc1 | 94.2% (inactive)
O=C(/C=C/c1cccc2ccccc12)Nc1ncc(Cc2ccccc2)s1 | -11% (active)
C=C1C(=O)O[C@H]2[C@H]1CC/C(Cn1cc(CNCCc3c[nH]c4ccccc34)nn1)=C\CC[C@@]1(C)O[C@@H]21 | 26.1% (inactive)
